Data: PubChem BioAssay AID2391 (Southern Research Specialized Biocontainment Screening …, 2010)
About 410 (0.13%) of roughly 310,000 compounds were called active. Not shown: some 2% with an inconclusive outcome. No rule for the calls is given here. These entries were drawn from the full list. Potency and affinity values are given separately.

test: inhibition of RSV-induced cytopathic effect – HEp-2 cells, primary 10 µM value included (AID 2391); conditions: at 10 µM, active compounds read high

CPE inhibition, inactive:
O=C(CSc1nccc(=O)[nH]1)c1ccccc1Br 2.89%, COc1ccc(C)cc1NC(=O)CSc1nnnn1C1CCCC1 2.31%, Cc1cc(=O)[nH]c(NCc2ccc(Cl)cc2)n1 0.3%, Cc1ccsc1C(=O)NNC(=O)C1C2C=CC(C2)C1C(=O)O (centres undefined) 0.87%, COc1ccc(OCc2nnc(SCC(=O)Nc3cccc(Cl)c3)o2)cc1 2.31%, CSc1nnc(-c2sc3cc(Cl)ccc3c2Cl)n1C 14%, CCn1c(SC)nnc1-c1nnc(SC)n1CC 3.28%, O=C(Cn1nc(-c2ccccc2)c2ccccc2c1=O)Nc1ccc(F)cc1 2.89%, COc1ccc(CNC(=O)c2coc(=O)c3ccccc23)c(OC)c1 -0.36%, COc1ccc(CNC(=O)c2coc(=O)c3ccccc23)cc1 5.17%, C#CCn1c(S(=O)(=O)Cc2ccccc2Cl)nc(-c2ccccc2)c1-c1ccccc1 -0.31%, C#CCn1c(S(=O)(=O)Cc2ccc(OC)cc2)nc(-c2ccccc2)c1-c1ccccc1 3.68%, Cc1cc([N+](=O)[O-])nn1CCCC(=O)O 5.17%, CN(NC(=O)c1cccc(Cl)c1)c1nc(-c2ccccc2)nnc1C(F)(F)F 3.22%, CCN(CC(=O)Nc1cc(Cl)ccc1C)C(=O)CCOc1ccc(C)cc1 0.1%, CCN(CC(=O)Nc1cc(Cl)ccc1C)C(=O)CSCc1c(C)noc1C 16.3%, COc1cc(C(=O)NCC(=O)N/N=C/c2c(C)[nH]c3ccccc23)cc(OC)c1OC 3.1%, COc1ccc(C(=O)NCC(=O)N/N=C/c2c(C)[nH]c3ccccc23)cc1 6.54%, CC(=O)c1ccc(N2CCN(C(=O)c3nn(Cc4ccccc4)c(=O)c4ccccc34)CC2)cc1 5.5%, COc1ccc(NC(=O)Cn2nnc(-c3ccccc3NC(=O)c3ccco3)n2)cc1 0.17%, COc1ccccc1NC(=O)c1sc2ncn(Cc3cccc4ccccc34)c(=O)c2c1C 2.87%, COc1ccccc1N(CC(=O)Nc1ccc(F)c(F)c1)S(C)(=O)=O 0.09%, O=c1[nH]c(=O)n(C2OC(CO)C(O)C2O)cc1Br (centres undefined) -0.14%, O=c1ccn([C@@H]2O[C@H](CO)[C@@H](O)[C@H]2O)c(=O)[nH]1 -0.56%, Nc1ccn([C@@H]2O[C@H](CO)[C@@H](O)C2O)c(=O)n1 (some centres undefined) -2.12%, Nc1ccn([C@@H]2O[C@H](CO)[C@@H](O)[C@@H]2O)c(=O)n1 -0.64%, CCOc1ccccc1Nc1cc(C)nc2nnnn12 -1.74%, Cc1ccc(S(=O)(=O)[N-]c2nc3ccccc3nc2-n2cc[n+](CCC(C)C)c2)cc1 0.13%, COc1cc(NC(=S)N2CCN(Cc3ccccc3)CC2)cc(OC)c1 4.9%, Cc1cc(/C=C2/NC(=O)NC2=O)c(C)n1-c1ccccn1 2.98%, Cc1cc(/C=C2/NC(=O)NC2=O)c(C)n1-c1ccncc1 19.7%, Cc1cc(/C=C2/NC(=O)NC2=O)c(C)n1C 3.8%, Cc1cc(/C=C2/C(=O)NN(c3ccccc3)C2=O)c(C)n1-c1cccc(O)c1 1.07%, Cc1cccc(-n2c(C)cc(/C=C3\NC(=O)NC3=O)c2C)c1 5.86%, Cc1cc(/C=C2\C(=O)NN(c3ccccc3)C2=O)c(C)n1-c1ccccc1O -1.31%, O=C(NNC1=NS(=O)(=O)c2ccccc21)c1ccccc1Cl 1.71%, CC(CC(=O)NC1CCCCC1)S(=O)(=O)c1ccc2c(c1)CCN2C(=O)C1CC1 (centres undefined) 0.99%, CCC(=O)Nc1ccc(C(=O)CSc2nnc(-c3cccnc3)o2)cc1 -0.13%, COc1cc([N+](=O)[O-])ccc1NC(=O)CSc1ccccn1 4.53%, O=C(Nc1ccc(O)c2c(=O)cc(-c3ccccc3Cl)oc12)c1cccc(Cl)c1 -0.66%, CSc1cc(-c2ccc(Cl)cc2)c(C(=O)NN)s1 0.87%, COC(=O)c1nc(N)sc1C 1.76%, COc1ccc(S(=O)(=O)N2CC(C(=O)O)Oc3ccc(CC(=O)O)cc32)cc1 (centres undefined) 1.19%, O=C(Nc1ccc(N2CCCC2)c(Cl)c1)c1cccnc1 5.52%, O=C(Nc1ccc(N2CCOCC2)c(Cl)c1)c1cccnc1 4.29%, O=C(CSc1nnc2ccccn12)NC(=O)NC1CCCC1 0.11%, COc1cccc(OC)c1C(=O)Nc1ccc(C)cc1C(=O)c1ccccc1 6.46%, Cc1nc(CCNS(=O)(=O)c2cccnc2)cs1 -0.89%, O=C(Nc1ccc([N+](=O)[O-])cc1)c1cn(-c2ccccc2)nc1-c1cc2ccccc2o1 0.46%, COc1ccc(NC(=O)c2cn(-c3ccccc3)nc2-c2cc3ccccc3o2)cc1 14.1%, COc1cc(C=O)ccc1OCc1cccc(Br)c1 1.17%, CC(=O)Nc1cccc(NC(=O)c2cccc(S(=O)(=O)N3CCN(Cc4ccccc4)CC3)c2)c1 1.07%, O=C(Nc1ccc2c(c1)OCO2)[C@@H]1[C@@H]2C(=O)N(C3CCCCC3)C(=O)[C@@H]2C2c3ccccc3C=CN21 (some centres undefined) 2.62%, COc1ccc(C(C[N+](=O)[O-])c2c(-c3ccccc3)cc3ccccn23)cc1 (centres undefined) 7.08%, COc1ccc(C(C[N+](=O)[O-])c2c(C)cc3ccccn23)c(OC)c1 (centres undefined) 3.91%, COC(=O)CSc1nc2ccc(NC(=O)CSc3nnnn3Cc3ccccc3)cc2s1 1.43%, COc1ccccc1OCCOCCOc1c(C)cc(C)cc1Br 1.97%, CCOc1ccccc1CNC(=O)c1cc2occc2n1C 2.63%, COc1ccccc1CNC(=O)c1oc2ccccc2c1C 1.89%, CCOc1ccccc1CNC(=O)Cn1c(=O)oc2ccccc21 -0.15%, CCOc1ccccc1CNC(=O)c1cn(C)c(=O)c2c1c1ccccc1n2C 6.47%, COc1ccccc1CNC(=O)c1cc2c(=O)[nH]c3ccccc3c2n1C 16.5%, CCOc1ccccc1CNC(=O)c1c([N+](=O)[O-])c(C)nn1C 0.22%, Cc1cc(NC(=O)CCC(=O)N(CC(=O)NCC2CCCO2)c2cccc(F)c2)no1 (centres undefined) 0.87%, CC(=O)NC1(C(F)(F)F)C(=O)Nc2c1c(=O)[nH]c(=O)n2-c1ccccc1 (centres undefined) -0.08%, CCCCCCC(=O)N1CCC(c2nc3c(nnn3Cc3ccccc3Cl)c(=O)[nH]2)CC1 -3.63%, Cc1ccc(Nc2ccc(S(=O)(=O)N3CCOCC3)cc2[N+](=O)[O-])cc1C 7.23%, CC1=Nc2cc(C(=O)N3CCCC3)ccc2Sc2ccc(C)cc21 3.72%, CC1=Nc2cc(C(=O)N3CCCCC3)ccc2Sc2ccc(C)cc21 4.9%, COc1ccc(N2CCN(c3nc(C)c(C)c(=O)[nH]3)CC2)cc1 1.02%, COCCOc1cc(NC(=O)CS(=O)CC(=O)N(C)C)c(Cl)cc1Cl (centres undefined) 1.9%, O=C(Nc1ccccc1)c1ccc(NC(=O)C2CC2)cc1 2.88%, O=C(Nc1ccc(Nc2ccccc2)cc1)C1CC1 0.83%, CNC(=O)CO/N=C/c1ccc(N(C)C)cc1 2.24%, COc1ccc2cc(CN(Cc3cccnc3)S(=O)(=O)c3ccccc3)c(=O)[nH]c2c1 5.1%, CCCNC(=O)c1cc(S(=O)(=O)N2CCCCC2)ccc1N1CCOCC1 -0.63%, CCn1c(-c2nonc2NC(=O)c2ccccc2)nc2ccccc21 -1.62%, CCC(=O)Nc1nonc1-c1nc2ccccc2n1CC(C)C 4.88%, CC(C)NC(=O)CSc1ccccc1C(=O)NNC(=O)Cn1ccc(C(F)(F)F)n1 -1.83%, CCOc1ccc(C(C)=O)cc1CN1C(=O)NC2(CCCCCC2)C1=O -0.88%, CCOC(=O)c1nn(-c2ccccc2)c(=O)cc1OCC(=O)Nc1cc(C)ccc1OC 0.86%, O=C(NCc1cccs1)C1CCN(C(=O)NCc2ccccc2)CC1 0.51%, COc1cc2c3c(c1)/C(=C1/SC(=S)NC1=O)C(=O)N3C(C)(C)C=C2C 17.4%, CCN1C(=O)/C(=C2/C(=O)N3c4c(cc(OC(C)=O)cc42)C(C)=CC3(C)C)SC1=S 7.27%, Cc1ccc(OCCNC(=O)CCc2ccccc2)cc1C -0.93%, CCc1nccn1S(=O)(=O)c1ccc2ccccc2c1 1.31%, O=C(N/N=C/c1cccnc1)c1cc(C2CC2)nc2ccccc12 1.57%, Cc1cc(C)c2nc(SCC#N)cc(C)c2c1 11.1%, C/C(N)=C(/C#N)C(=O)CSc1cc(C)c2ccccc2n1 12.3%, CC(C)S(=O)(=O)CC(=O)c1ccc(Cl)cc1 1.72%, O=C(Cn1c2ccccc2c2nc3n(c(=O)c21)CCS3)Nc1ccccc1 0.68%, Cc1ccc(C(=O)Nc2ccc3c(c2)C(=O)NC3=O)cc1 3.34%, COc1cc(-c2nnc(SCc3ccccc3Cl)o2)cc(OC)c1OC 10.5%, COc1cc(OC)cc(-c2nnc(SCc3c(F)cccc3Cl)o2)c1 9.5%
